“And” between values parts separate entries of the source, which are not always exact repeats. Equal entries are not always repeated. Records with an inconclusive call do not appear. Where a call stands in place of a potency, no number is given. Unmarked numbers belong to inactive results. The source made the active and inactive calls. Calls come from the whole dose curve.
Potency is the fitted concentration of half-maximal effect.

The assay is described as follows: qHTS assay to identify small molecule agonists of H2AX - cell viability counter screen (AID 1224847). For activity change, negative = cytotoxicity: top concentration of the series differs between compounds. Note: nearly all actives have a fitted effect of over 30% in size. The note with it: CHO-K1 viability, CellTiter-Glo luminescence, 3 h; series mostly up to 154 µM; activity change, negative = cytotoxicity: at the top concentration. The text has this:
National Center for Advancing Translational Sciences [NCATS]
NIH Chemical Genomics Center [NCGC]
U.S. Environmental Protection Agency [EPA]
National Institutes of Environmental Health Sciences [NIEHS]
National Toxicology Program [NTP]
U.S. Food and Drug Administration [FDA]
HTRF phospho-H2AX (Ser139) assay (Cisbio Bioassays, US) enables the quantitative detection of the histone variant H2AX when phosphorylated on serine 139. When double-stranded DNA breaks, either by ionizing radiation or endogenous physiological processes, H2AX becomes phosphorylated at Ser139. This phospho-Ser139 serves as a sensitive biomarker for the detection of such breaks, localizing the site of DNA repair. So, HTRF phospho-H2AX Ser139 is a pertinent assay to study genome stability, the cell cycle, DNA repair, and it serves as a biomarker for cancer, and to understand aging. Wild type CHO-K1 cells were used to identify the inducers of Phospho-H2AX Ser 139 from the Tox21 compound collections. Also cytotoxicity of the Tox21 10K compound library against the CHO-K1 cell line was tested by measuring the cell viability using CellTiter-Glo assay (Promega, Madison, WI).
Tox21 Assay Protocol Summary:
The CHO-K1 cells suspended in culture medium containing 10% FBS were dispensed at 1000 cells/ 3 ul/well in 1536-well white wall/solid bottom plates (Greiner Bio-One North America, NC) using a Multidrop Combi (Thermo Fisher Scientific Inc., Waltham, MA). After the assay plates were incubated at 37C overnight, 23 nl of compounds at 15 concentrations (from 5-48 columns) or positive control (from 1 to 4 columns) were transferred to the assay plates using a Pintool station (Wako, San Diego, CA) into each well resulting in a final DMSO concentration of 0.76%. After 3hr incubation at 37C, 3 uL/well CellTiter-Glo luminescent cell viability reagent (Promega Corporation, Madison, WI) was added using a Flying Reagent Dispenser (FRD) (Aurora Discovery, CA). After incubation at room temperature for 30 min, the luminescence intensity was read using a ViewLux plate reader (PerkinElmer, Waltham, MA).
For orientation: Quantitative high-throughput screening tests each substance at several concentrations.
Take `CCCCCCCCCCCOC(=O)c1ccccc1C(=O)OCCCCCCCCCCC`: the Potency entry is “inactive”.

As for `CCC(C)(C)c1ccc(O)cc1`, the Potency was 80 µM (active).

Take `N#CC(Br)Br`: the Potency entry is “inactive”.

For the compound `Cc1ccccc1[N+](=O)[O-]`, the Potency result was “inactive”.

With `C=C(C)[C@H]1Cc2c(ccc3c2O[C@@H]2COc4cc(OC)c(OC)cc4[C@@H]2C3=O)O1`, the Potency was 0.091 µM (active).

Regarding `Cc1cc(C)cc(C)c1`, the Potency result was “inactive”.

For `COP(=S)(OC)Oc1cc(Cl)c(Cl)cc1Cl`, the “activity change, negative = cytotoxicity” value is -1.06% [at 70.9 µM].

As for `CCCCCCCCC(=O)NCc1ccc(O)c(OC)c1`, the “activity change, negative = cytotoxicity” value was 1.43% [at 70.9 µM].

Take `CCN(N=O)C(N)=O`: the Potency result is “inactive”.

As to `S=C1NCCN1`, the Potency entry was “inactive”.

Take `CCCCN(CCCC)N=O`: the Potency result was “inactive”.

On to `C#C[C@]1(O)CC[C@H]2[C@@H]3CCC4=CC(=O)CC[C@]4(C)[C@H]3CC[C@@]21C`, for which the Potency result was “inactive”.

Regarding `NC(=S)Nc1ccccc1`, the “activity change, negative = cytotoxicity” value was 0.555%.

Consider `Clc1nc(Cl)nc(Cl)n1`, for which the Potency entry is “inactive”.

As for `CCCCNC(=O)n1c(NC(=O)OC)nc2ccccc21`, the Potency entry was “inactive”.

`CC(C)(c1cc(Cl)c(O)c(Cl)c1)c1cc(Cl)c(O)c(Cl)c1`: the Potency result was “inactive”.

Turning to `CN(C)C(=O)Nc1ccc(Cl)cc1`, the Potency entry is “inactive”.

In the case of `CC(C)c1ccc(CO)cc1`, the Potency entry is “inactive”.

On to `Nc1cccnc1`, for which the Potency entry is “inactive”.

Consider `CCCCN(CC)c1c([N+](=O)[O-])cc(C(F)(F)F)cc1[N+](=O)[O-]`, for which the Potency result is “inactive”.

Regarding `O=[N+]([O-])c1cccc2ccccc12`, the Potency entry is “inactive”.

For `Oc1cc(Cl)ccc1Oc1ccc(Cl)cc1Cl`, the Potency was 51.7 µM (active) and 43.8 µM (active).

Turning to `Cc1ccc2c(c1N)C(=O)c1ccccc1C2=O`, the Potency result is “inactive”.

As for `Brc1ccc(Oc2cc(Br)c(Br)cc2Br)c(Br)c1`, the “activity change, negative = cytotoxicity” value was -2.15%.

As to `Nc1c(Cl)cc([N+](=O)[O-])cc1Cl`, the “activity change, negative = cytotoxicity” value is -1.98%.

As to `O=[N+]([O-])c1c(Cl)c(Cl)c(Cl)c(Cl)c1Cl`, the Potency entry was “inactive”.

Take `CCN(CC)N=O`: the Potency entry was “inactive”.

As to `c1ccc(P(c2ccccc2)c2ccccc2)cc1`, the Potency entry is “inactive”.

`O=C(NC(=O)c1c(F)cccc1F)Nc1ccc(Cl)cc1`: the Potency entry was “inactive”.

Consider `CCOCN(C(=O)CCl)c1c(C)cccc1CC`, for which the Potency entry was “inactive”.

Take `c1cc(OCC2CO2)ccc1Cc1ccc(OCC2CO2)cc1` (stereo not given): the Potency entry was “inactive”.

For the compound `Cc1cccc(N)c1N`, the “activity change, negative = cytotoxicity” value is 2.65%.

Turning to `CC(C)Oc1cc(-n2nc(C(C)(C)C)oc2=O)c(Cl)cc1Cl`, the “activity change, negative = cytotoxicity” value is -6.62%.

For the compound `Nn1cnnc1`, the Potency entry was “inactive”.

Turning to `Cc1ccc(N)c(N)c1`, the “activity change, negative = cytotoxicity” value is -7.51%.

For the compound `CCc1cccc(CC)c1N(COC)C(=O)CCl`, the Potency entry is “inactive”.

Consider `CC1(C)C(C=C(Cl)Cl)C1C(=O)OC(C#N)c1cccc(Oc2ccccc2)c1` (stereo not given), for which the Potency entry is “inactive”.

Consider `C=CCc1ccc(OC)cc1`, for which the Potency result was “inactive”.

Regarding `CCN(CC)C(=O)SCc1ccc(Cl)cc1`, the “activity change, negative = cytotoxicity” value was -12.1%.

For the compound `C1=Cc2cccc3cccc1c23`, the Potency entry was “inactive”.

Source of the values: PubChem BioAssay (Tox21).
